Screens from PubChem.
This is a sample that favours compounds with a hit; in the whole collection about 5.7% have one here.
KB-V1 cytotox – KB-V1 MDR subline cytotoxicity. KB-V1 MDR cells viability, CellTiter-Glo, 72 h. Potency, µM (top dose mostly 46.1 µM), most hits filed as cytotoxic. 400,000 tested, 3.4% active. AID 1347076; further: nearly all actives have a fitted effect of over 60% in size
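qHTS viability screen in drug-selected KB-V1 MDR cells: 72 h compound treatment at 37 degrees C, ATP luminescence end point.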
HT1080-NT tox – kills 2HG-producing HT-1080-NT fibrosarcoma cells; AID 686970; Potency, µM (doses to about 46.1 µM), most hits filed as cytotoxic; HT-1080-NT fibrosarcoma viability, CellTiter-Glo ATP luminescence, 48 h; 360,000 tested, 1.6% active;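 further: NT is the 2HG producing partner of a matched IDH1 knockdown line; nearly all actives have a fitted effect of over 55% in size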
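Luminescent CellTiter-Glo readout after 48 hours of compound exposure at 37 degrees C defined viability of HT-1080-NT cells. Activity was normalized to DMSO wells and cell-free media wells; concentration-response curves were fitted and assigned curve classes.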
HT1080 IDH1KD tx – kills HT-1080 cells with IDH1 knockdown. HT-1080 IDH1 knockdown viability, ATP luminescence, 48 h. 360,000 tested, 2% active. Potency, µM (titrated, usually from 46.1 µM), most hits filed as cytotoxic
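HT-1080-IDH1KD cells (IDH1 knocked down), 750/well in RPMI with 5% FBS, treated with compound 48 h at 37 degrees C. Viability by CellTiter-Glo luminescence, normalised to DMSO and no-cell wells; concentration-response curves classed.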
KB-3-1 cytotox – kills parental KB-3-1 adenocarcinoma cells; AID 1347075; Potency, µM (highest dose often 46.1 µM), most hits filed as cytotoxic; KB-3-1 viability, CellTiter-Glo ATP luminescence, 72 h; 400,000 tested, 1.4% active; further: nearly all actives have a fitted effect of over 60% in size
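Parental KB-3-1 adenocarcinoma cells in phenol-red-free DMEM with 10% FBS were pin-treated with compounds at several concentrations, incubated 72 h at 37 °C, and viability read by CellTiter-Glo luminescence; concentration-effect curves were fitted after normalization.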
Large screens that a line does not name were inactive; ! = repeats disagree. The call rests on the fitted dose curve; in most records, active means well fitted curve in the direction sought with a large enough effect; inconclusive means small, poorly fitted or top-dose-only effect, or another doubt; inactive means no such curve, though single readings can be large; an effect the other way counts as inactive or inconclusive.

O=C1c2ccc([N+](=O)[O-])cc2C(=O)N1c1ccc(Cl)cn1	none
CCn1c2ccccc2c2cnc(N=CN(C)C)c(C#N)c21	KB-V1 cytotox 7.31µM
Cc1ccc(NC(=O)CCSc2nnc3ccccn23)cc1	none
COc1ccc(-c2nnc3n2N=C(C)CS3)cc1	none
COc1ccc(-c2nc(-c3ccccc3)nc(N3CCN(C)CC3)c2C#N)cc1	KB-V1 cytotox inconclusive, KB-3-1 cytotox inconclusive
Cc1cc2nc(-c3ccc(SCc4ccccn4)nc3)[nH]c2cc1C	KB-V1 cytotox 16.4µM, HT1080-NT tox inconclusive, HT1080 IDH1KD tx inconclusive
CCn1c2ccccc2c2cc(NC(=O)c3ccc(Br)o3)ccc21	none
CC1=C(C#N)C(c2ccccc2)C2=C(N1)c1ccccc1C2=O (configuration not stated)	KB-V1 cytotox 3.3µM, HT1080-NT tox inconclusive, KB-3-1 cytotox 2.1µM
COC(=O)C1=CN(c2ccc(OC)cc2)C(N)=C(C#N)C1c1cccc2ccccc12 (configuration not stated)	KB-V1 cytotox inconclusive, HT1080-NT tox inconclusive, HT1080 IDH1KD tx inconclusive, KB-3-1 cytotox 18.4µM
COc1ccccc1C(=O)NCC(=O)N/N=C/c1ccc2c(c1)OCO2	HT1080-NT tox inconclusive, HT1080 IDH1KD tx 21µM, KB-3-1 cytotox inconclusive
CN(CC(=O)Nc1cccc(F)c1)C(=O)c1cc(-c2ccccc2)nc2ccccc12	KB-V1 cytotox inconclusive
CC(=O)Nc1nonc1-c1nnc(SCC(=O)Nc2c(C)cccc2C)n1-c1ccccc1	none (no result: HT1080-NT tox, HT1080 IDH1KD tx)
COc1ccc(-c2cc(-c3ccccc3)nc(SCC(=O)Nc3ncc(C)s3)c2C#N)cc1	KB-V1 cytotox 9.2µM
CNc1c(Br)cc(/C=C2\C=Cc3ccccc32)cc1Br	none (no result: HT1080-NT tox, HT1080 IDH1KD tx)
Cc1ccc(CNCC(O)(c2ccccc2)c2ccccc2)cc1	none
CCCN(C(=O)c1cc(S(=O)(=O)N2CCN(CC)CC2)ccc1Cl)C1CCS(=O)(=O)C1 (configuration not stated)	none
CCOC(=O)c1c(Cl)c(C)nn1-c1nc(OC)cc(OC)n1	KB-V1 cytotox 2.91µM, KB-3-1 cytotox inconclusive
CC(=O)c1ccc(N2CCN(C(=O)C3CCN(S(=O)(=O)c4cccc5nonc45)CC3)CC2)cc1	none (no result: HT1080-NT tox, HT1080 IDH1KD tx)
CCOC(=O)c1ccccc1NC(=O)Cn1cnc2c(cnn2-c2ccccc2)c1=O	none
CCOCCCNC(=O)c1c(NC(=O)c2nc(SCC)ncc2Cl)sc2c1CCCC2	none (no result: HT1080-NT tox, HT1080 IDH1KD tx)
CC(C)CC(=O)Nc1ccc(S(=O)(=O)Nc2cc3c(cc2N2CCOCC2)n(C)c(=O)c(=O)n3C)cc1	none (no result: HT1080-NT tox, HT1080 IDH1KD tx)
Cc1cccc(OCCn2nnc3sc4c(c3c2=O)CCCC4)c1	none (no result: HT1080-NT tox, HT1080 IDH1KD tx)
O=C(C(=Cc1ccc(F)cc1)C(=O)c1ccccc1)c1ccccc1	KB-V1 cytotox 20.6µM, HT1080-NT tox inconclusive, HT1080 IDH1KD tx inconclusive, KB-3-1 cytotox 18.4µM
COc1ccc(CC(=O)c2ccc(OC)c(OC)c2C)cc1OC	KB-V1 cytotox 2.3µM, HT1080-NT tox inconclusive, KB-3-1 cytotox 6.5µM
CCOc1ccc(C(=O)NCC(c2ccco2)S(=O)(=O)c2cccs2)cc1 (configuration not stated)	none (no result: HT1080-NT tox, HT1080 IDH1KD tx)
O=[N+]([O-])c1cc(S(=O)(=O)Oc2ccccc2)ccc1Cl	KB-V1 cytotox inconclusive, HT1080-NT tox 15µM, HT1080 IDH1KD tx 18µM, KB-3-1 cytotox inconclusive
Cc1ccccc1NS(=O)(=O)c1cc(C(=O)Nc2cccc([N+](=O)[O-])c2)ccc1C	KB-V1 cytotox 12µM, HT1080-NT tox inconclusive, HT1080 IDH1KD tx 21µM, KB-3-1 cytotox inconclusive
Cc1ccc(CNC(=O)c2ccc3c(=O)n(CC4CCCO4)c(=S)[nH]c3c2)cc1 (configuration not stated)	KB-V1 cytotox 16.4µM
CCCOc1ccc(C(=O)C(CN2CCCC2)c2ccccc2)cc1 (configuration not stated)	KB-V1 cytotox inconclusive, HT1080-NT tox 8.2µM, HT1080 IDH1KD tx 6.51µM, KB-3-1 cytotox 23.1µM
O=C(Nc1ccc(F)cc1)c1oc2ccccc2c1NC(=O)C1CCCCC1	none (no result: HT1080-NT tox, HT1080 IDH1KD tx)
CCc1nc(N2CCCCC2C)c2oc3ccccc3c2n1 (configuration not stated)	KB-V1 cytotox 7.31µM, HT1080-NT tox inconclusive, HT1080 IDH1KD tx inconclusive, KB-3-1 cytotox inconclusive
Cc1[nH]n(C(N)=S)c(=O)c1N=Nc1cccc([N+](=O)[O-])c1C	KB-V1 cytotox inconclusive
COc1cc(NC(=O)CSc2ccc(-c3sc(-c4ccccc4)nc3C)nn2)cc(OC)c1	KB-V1 cytotox inconclusive (no result: HT1080-NT tox, HT1080 IDH1KD tx)
COC(=O)C1=CN(c2ccccc2OC)C(N)=C(C#N)C1c1cccc([N+](=O)[O-])c1 (configuration not stated)	KB-V1 cytotox 4.11µM, HT1080-NT tox 2.31µM, HT1080 IDH1KD tx 1.84µM, KB-3-1 cytotox 4.61µM
Cc1cc(=O)[nH]c2ccc(O)cc12	none (no result: HT1080-NT tox, HT1080 IDH1KD tx)
CCc1ccc(-n2cnc3cc(C(=O)NCc4ccc(C)cc4)ccc32)cc1	none (no result: HT1080-NT tox, HT1080 IDH1KD tx)
O=[N+]([O-])c1cc2c(c([N+](=O)[O-])c1)Nc1ccccc1O2	KB-V1 cytotox 13µM, HT1080-NT tox inconclusive, KB-3-1 cytotox 23µM
COc1ccc(Cl)cc1N(C)c1nc(N2CCN(S(=O)(=O)c3ccc(C)cc3)CC2)c2ccccc2n1	none (no result: KB-V1 cytotox, KB-3-1 cytotox)
CCOC(=O)C(C(=O)OCC)N(C#N)c1nc(N(C)C)nc(N(C)C)n1	none
COc1ccccc1NC(=O)C1=C(C)N(c2ccccc2)C(=S)NC1c1cccc(C(F)(F)F)c1 (configuration not stated)	KB-V1 cytotox 8.2µM, HT1080-NT tox inconclusive, HT1080 IDH1KD tx inconclusive, KB-3-1 cytotox inconclusive
COc1cccc(CCn2c(N)cc(=O)[nH]c2=S)c1OC	none (no result: KB-V1 cytotox, KB-3-1 cytotox)
COC(=O)C1=C(C(=O)OC)SC2(S1)C(C(=O)OC)=C(C(=O)OC)SC1=C2c2cccc(C)c2NC1(C)C	HT1080-NT tox 4µM, HT1080 IDH1KD tx 7.1µM
O=C(CN1C(=O)COc2ccccc21)N(Cc1ccccc1)Cc1ccccn1	KB-V1 cytotox 15µM
Cc1c(C(=O)NCCc2ccccc2)cccc1-n1cnc2cccnc21	none (no result: HT1080-NT tox, HT1080 IDH1KD tx)
CCOC(=O)c1c(C)n(-c2ccc(C)cc2)c2ccc(OCC(O)CN3CCN(C)CC3)cc12 (configuration not stated)	HT1080-NT tox 20.6µM, HT1080 IDH1KD tx 18.4µM, KB-3-1 cytotox inconclusive
CCN(CC)c1ccc(CNS(=O)(=O)c2cc3c(cc2C)NC(=O)CO3)cc1	none (no result: HT1080-NT tox, HT1080 IDH1KD tx)
N#Cc1cnn(-c2ccc([N+](=O)[O-])cc2[N+](=O)[O-])c1N	KB-V1 cytotox inconclusive, KB-3-1 cytotox 18µM
COc1cccc(Cn2c(=O)c3[nH]cnc3n(-c3ccccc3C)c2=O)c1	none
O=C(Cn1c(=O)n(-c2ccc(F)cc2)c(=O)c2sc3ccccc3c21)N1CCCC1	none (no result: HT1080-NT tox, HT1080 IDH1KD tx)
CCn1c(=O)c2cc(C(=O)NCc3cc(OC)ccc3OC)sc2c2ccccc21	none (no result: HT1080-NT tox, HT1080 IDH1KD tx)
Cc1nnc(NC(=O)c2csc3c2CCC(C)C3)s1 (configuration not stated)	none
Cn1c(=O)c2cc(S(=O)(=O)Nc3cc(C(=O)O)cc(C(=O)O)c3)ccc2n(C)c1=O	none
N#C/C(=C\Nc1ccc2c(c1)OCCO2)c1nc2ccccc2[nH]1	KB-V1 cytotox 14.6µM, KB-3-1 cytotox inconclusive
CCN(CCCNC(=O)CCCN1C(=O)COc2ccc(C)cc21)c1cccc(C)c1	KB-V1 cytotox 12µM
